Records with an inconclusive call do not appear. Calls of active or inactive are those of the source. Calls come from the whole dose curve; as a rule, active = well fitted curve in the direction sought with a large enough effect; inconclusive = small, poorly fitted or top-dose-only effect, or another doubt; inactive = no such curve, though single readings can be large; an effect the other way counts as inactive or inconclusive.
Key:
C33A = experiment: Primary qHTS to identify gynecologic anti-cancer compounds using libraries of approved drugs and bioactive compounds (AID 1345084); conditions: Gynecologic cancer cell panel viability, ATPlite luminescence, 48 h; series mostly up to 57.5 µM; note: nearly all actives have a fitted effect of over 55% in size
Method in brief: (§1)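 Cells, 1,000 per well, were allowed to settle for 16 h at 37 C before compound addition. Five concentrations were tested for 48 h, and viability was read by ATPlite luminescence after 15 min at room temperature.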

CAOV3 = experiment: as above; conditions: Gynecologic cancer cell panel viability, ATPlite luminescence, 48 h; series mostly up to 57.5 µM
Method in brief: as §1

CASKI = experiment: as above; conditions: Gynecologic cancer cell panel viability, ATPlite luminescence, 48 h; series mostly up to 57.5 µM
Method in brief: as §1

Es-2 = experiment: as above; conditions: Gynecologic cancer cell panel viability, ATPlite luminescence, 48 h; series mostly up to 57.5 µM
Method in brief: as §1

HeLa = experiment: as above; conditions: Gynecologic cancer cell panel viability, ATPlite luminescence, 48 h; series mostly up to 57.5 µM
Method in brief: as §1

Hek293T = experiment: as above; conditions: Gynecologic cancer cell panel viability, ATPlite luminescence, 48 h, control line for the selectivity index; series mostly up to 57.5 µM
Method in brief: as §1

JEG-3 = experiment: as above; conditions: Gynecologic cancer cell panel viability, ATPlite luminescence, 48 h; series mostly up to 57.5 µM
Method in brief: as §1

OV90 = experiment: as above; conditions: Gynecologic cancer cell panel viability, ATPlite luminescence, 48 h; series mostly up to 57.5 µM
Method in brief: as §1

PA-1 = experiment: as above; conditions: Gynecologic cancer cell panel viability, ATPlite luminescence, 48 h; series mostly up to 57.5 µM
Method in brief: as §1

SKOV3 = experiment: as above; conditions: Gynecologic cancer cell panel viability, ATPlite luminescence, 48 h; series mostly up to 57.5 µM
Method in brief: as §1

Tov-21-G = experiment: as above; conditions: Gynecologic cancer cell panel viability, ATPlite luminescence, 48 h; series mostly up to 57.5 µM
Method in brief: as §1

Tov112D = experiment: as above; conditions: Gynecologic cancer cell panel viability, ATPlite luminescence, 48 h; series mostly up to 57.5 µM
Method in brief: as §1

UISO = experiment: qHTS assay to identify novel small-molecules to repurpose for Merkel cell carcinoma treatment (AID 1296009); conditions: MCC and control cell lines, CellTiter-Glo viability, 72 h; series mostly up to 46 µM; note: nearly all actives have a fitted effect of over 60% in size
Method in brief: (§2)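 Cells exposed to NPC (8-point) and MIPE (11-point) compound dilutions for 72 hr at 37 degree celsius; viability read by CellTiter-Glo luminescence, normalized to no-cell and DMSO in-plate controls.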

WaGa = experiment: as above; conditions: MCC and control cell lines, CellTiter-Glo viability, 72 h; series mostly up to 46 µM
Method in brief: as §2
% is set by controls: 0 for no effect and ±100 for the full control effect.

C=C(C)[C@@H]1CC[C@]2(C)CC[C@]3(C)[C@H](CC[C@@H]4[C@@]5(C)CC[C@@H](O)C(C)(C)[C@@H]5CC[C@]43C)[C@@H]12
inactive: Potency (C33A) | Potency (CAOV3) | Potency (CASKI) | Potency (Es-2) | Potency (HeLa) | Potency (Hek293T) | Potency (JEG-3) | Potency (OV90) | Potency (PA-1) | Potency (SKOV3) | Potency (Tov-21-G) | Potency (Tov112D)

CC1=C(CCC(C)O[C@@H]2O[C@H](CO)[C@@H](O)[C@H](O)[C@H]2O)C(C)(C)CCC1=O (stereo not given in full)
inactive: Potency (C33A) | Potency (CAOV3) | Potency (CASKI) | Potency (Es-2) | Potency (HeLa) | Potency (Hek293T) | Potency (JEG-3) | Potency (OV90) | Potency (PA-1) | Potency (SKOV3) | Potency (Tov-21-G) | Potency (Tov112D)

COc1ccc(C(O)C(C)OC2OC(CO)C(O)C(O)C2O)cc1 (stereo not given)
inactive: Potency (C33A) | Potency (CAOV3) | Potency (CASKI) | Potency (Es-2) | Potency (HeLa) | Potency (Hek293T) | Potency (JEG-3) | Potency (OV90) | Potency (PA-1) | Potency (SKOV3) | Potency (Tov-21-G) | Potency (Tov112D)

C[C@@H]1O[C@@H](O[C@H]2[C@H](OC(=O)[C@]34CCC(C)(C)C[C@H]3C3=CCC5[C@@]6(C)CC[C@H](O[C@@H]7O[C@H](C(=O)O)[C@@H](O)[C@H](O)[C@H]7O[C@@H]7O[C@H](CO)[C@H](O)[C@H](O)[C@H]7O)[C@@](C)(C=O)C6CC[C@@]5(C)[C@]3(C)C[C@H]4O)O[C@H](C)[C@H](O[C@@H]3O[C@H](C)[C@H](O)[C@H](O)[C@H]3O)[C@@H]2O)[C@H](O)[C@H](O)[C@H]1O[C@@H]1OC[C@@H](O)[C@H](O[C@@H]2O[C@H](CO)[C@@H](O)[C@H](O)[C@H]2O)[C@H]1O (stereo not given in full)
inactive: activity change, negative = cytotoxicity (C33A) 29.4% [at 6.55 µM] | activity change, negative = cytotoxicity (CAOV3) 2.56% [at 6.55 µM] | activity change, negative = cytotoxicity (CASKI) 4.26% [at 6.55 µM] | activity change, negative = cytotoxicity (Es-2) 0.809% [at 6.55 µM] | activity change, negative = cytotoxicity (HeLa) 3.75% [at 6.55 µM] | activity change, negative = cytotoxicity (Hek293T) 8.68% [at 6.55 µM] | activity change, negative = cytotoxicity (JEG-3) -1.59% [at 6.55 µM] | activity change, negative = cytotoxicity (OV90) -26.3% [at 6.55 µM]

CCOCCOC(=O)/C=C/c1ccc(OC)cc1
inactive: Potency (UISO) | Potency (WaGa) | Potency (C33A) | Potency (CAOV3) | Potency (CASKI) | Potency (Es-2) | Potency (HeLa) | Potency (Hek293T) | Potency (JEG-3) | Potency (OV90) | Potency (PA-1) | Potency (SKOV3) | Potency (Tov-21-G) | Potency (Tov112D)

CC(C)[C@H]1CC[C@@]2(O)COC(=O)[C@H]2[C@@H]1/C=C(\CO)C(=O)O
inactive: Potency (C33A) | Potency (CAOV3) | Potency (CASKI) | Potency (Es-2) | Potency (HeLa) | Potency (Hek293T) | Potency (JEG-3) | Potency (OV90) | Potency (PA-1) | Potency (SKOV3) | Potency (Tov-21-G) | Potency (Tov112D)

C[C@@]12C[C@]3(O)O[C@H](O1)[C@]1(COC(=O)c4ccccc4)[C@H]3C[C@@]12O[C@@H]1O[C@H](CO)[C@@H](O)[C@H](O)[C@H]1O
inactive: Potency (C33A) | Potency (CAOV3) | Potency (CASKI) | Potency (Es-2) | Potency (HeLa) | Potency (Hek293T) | Potency (JEG-3) | Potency (OV90) | Potency (PA-1) | Potency (SKOV3) | Potency (Tov-21-G) | Potency (Tov112D)

O=C(O)c1c(O)c(-c2ccccc2)nc2ccccc12
inactive: Potency (UISO) | Potency (WaGa) | Potency (C33A) | Potency (CAOV3) | Potency (CASKI) | Potency (Es-2) | Potency (HeLa) | Potency (Hek293T) | Potency (JEG-3) | Potency (OV90) | Potency (PA-1) | Potency (SKOV3) | Potency (Tov-21-G) | Potency (Tov112D)

O=C(O)[C@H](Cc1ccc(Nc2nccc3ccncc23)cc1)NC1=C(Br)C(=O)C12CCCCC2
inactive: Potency (C33A) | Potency (CAOV3) | Potency (CASKI) | Potency (Es-2) | Potency (HeLa) | Potency (Hek293T) | Potency (JEG-3) | Potency (OV90) | Potency (PA-1) | Potency (SKOV3) | Potency (Tov-21-G) | Potency (Tov112D)

CCC(C(=O)O)c1ccc(N2Cc3ccccc3C2=O)cc1 (stereo not given)
inactive: Potency (UISO) | Potency (WaGa) | Potency (C33A) | Potency (CAOV3) | Potency (CASKI) | Potency (Es-2) | Potency (HeLa) | Potency (Hek293T) | Potency (JEG-3) | Potency (PA-1) | Potency (SKOV3) | Potency (Tov-21-G) | Potency (Tov112D)

COc1cc(C)c(C(=O)Oc2cc(C)c(C(=O)Oc3cc(C)c(C(=O)NC(C)C(=O)O)c(O)c3)c(O[C@@H]3O[C@H](CO)[C@@H](O)[C@H](O)[C@H]3OC(C)=O)c2)c(OC)c1 (stereo not given in full)
inactive: Potency (C33A) | Potency (CAOV3) | Potency (CASKI) | Potency (Es-2) | Potency (HeLa) | Potency (Hek293T) | Potency (JEG-3) | Potency (OV90) | Potency (PA-1) | Potency (SKOV3) | Potency (Tov-21-G) | Potency (Tov112D)

O=C(O)c1ccccc1NCCc1ccccc1
inactive: Potency (UISO) | Potency (WaGa) | Potency (C33A) | Potency (CAOV3) | Potency (CASKI) | Potency (Es-2) | Potency (HeLa) | Potency (Hek293T) | Potency (JEG-3) | Potency (PA-1) | Potency (SKOV3) | Potency (Tov-21-G) | Potency (Tov112D)

COC(=O)c1ccccc1O[C@@H]1O[C@H](CO)[C@@H](O)[C@H](O)[C@H]1O[C@@H]1O[C@@H](C)[C@H](O)[C@@H](O)[C@H]1O
inactive: Potency (C33A) | Potency (CAOV3) | Potency (CASKI) | Potency (Es-2) | Potency (HeLa) | Potency (Hek293T) | Potency (JEG-3) | Potency (OV90) | Potency (PA-1) | Potency (SKOV3) | Potency (Tov-21-G) | Potency (Tov112D)

COC(=O)CCC(=O)OC[C@]1(C)CCC[C@@]2(C)C3CC[C@]4(C)C=CC3(CCC12)C4 (stereo not given in full)
inactive: Potency (C33A) | Potency (CAOV3) | Potency (CASKI) | Potency (Es-2) | Potency (HeLa) | Potency (Hek293T) | Potency (JEG-3) | Potency (OV90) | Potency (PA-1) | Potency (SKOV3) | Potency (Tov-21-G) | Potency (Tov112D)

From PubChem BioAssay (NCATS)
